Hits are enriched below; roughly 8% of the tested compounds scored in any of these assays.
KB-V1 cytotox = qHTS assay for MDR1-selective chemotherapeutics: Primary screen using the drug-selected MDR subline cells KB-V1. 3.4% of 400,000 active. Potency, µM (highest dose often 46.1 µM), actives largely listed as cytotoxic. KB-V1 MDR cells viability, CellTiter-Glo, 72 h. AID 1347076, 2019; also: % is scaled to controls: 0 for no effect and ±100 for the full control effect; nearly all actives have a fitted effect of over 60% in size
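KB-V1 MDR subline cells in DMEM (phenol-red free, 10% FBS) exposed to compounds in qHTS concentration series for 72 h at 37 degrees C. Viability read by CellTiter-Glo luminescence; concentration-effect curves fitted after normalization and correction.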
KB-3-1 cytotox = qHTS assay for MDR1-selective chemotherapeutics: Primary screen using the parental adenocarcinoma cell KB-3-1. KB-3-1 viability, CellTiter-Glo ATP luminescence, 72 h. Potency, µM (titrated, usually from 46.1 µM), actives largely listed as cytotoxic. 1.4% of 400,000 active. AID 1347075, 2019; also: % is scaled to controls: 0 for no effect and ±100 for the full control effect; nearly all actives have a fitted effect of over 60% in size
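Cytotoxicity in the drug-sensitive parental line KB-3-1 was scored as loss of CellTiter-Glo luminescence following 72 h incubation with compound. Values come from curve fitting of normalized concentration-response data.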
MCF10A rerep = A quantitative high throughput screen for small molecules that induce DNA re-replication in MCF 10a normal breast cells. MCF 10A DNA re-replication, Hoechst nuclear intensity, 48 h. Potency, µM (top dose mostly 46.1 µM), for inactives: at the top dose activity, positive = re-replication, most hits filed as activators. 2.9% of 350,000 active. AID 624296, 2012; also: % of control where 0% means no effect; nearly all actives have a fitted effect of over 50% in size
SW480 rerep = A quantitative high throughput screen for small molecules that induce DNA re-replication in SW480 colon adenocarcinoma cells | Potency, µM (doses to about 46.1 µM), without a hit: top-dose re-replication activation, usual class: activators | SW480 DNA re-replication, Hoechst DNA content imaging, 48 h | 1.8% of 340,000 active; also: % of control where 0% means no effect; nearly all actives have a fitted effect of over 55% in size
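Readout is total intensity of Hoechst-stained nuclei, excited at 405 nm and collected at 500-530 nm. Compound treatment lasted 48 hr at 37 C in 5% CO2 before staining.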
HT1080-NT tox = qHTS for induction of synthetic lethality in tumor cells producing 2HG: qHTS for the HT-1080-NT fibrosarcoma cell line | Potency, µM (highest dose often 46.1 µM), without a hit: at the highest dose activity, negative = less viability, actives largely listed as cytotoxic | 1.6% of 360,000 active | HT-1080-NT fibrosarcoma viability, CellTiter-Glo ATP luminescence, 48 h;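 also: NT is the 2HG producing partner of a matched IDH1 knockdown line; 0% = DMSO-treated cells and -100% = media-only wells without cells; nearly all actives have a fitted effect of over 55% in size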
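HT-1080-NT fibrosarcoma cells (2HG-overproducing), 750 cells/well in RPMI with 5% FBS, dosed after 2 h and incubated 48 h at 37C. CellTiter-Glo luminescence normalized to DMSO and no-cell wells; concentration-response curves fitted and classed.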
HT1080 IDH1KD tx = qHTS for induction of synthetic lethality in tumor cells producing 2HG: qHTS for the HT-1080-IDH1KD cell line | HT-1080 IDH1 knockdown viability, ATP luminescence, 48 h | Potency, µM (doses to about 46.1 µM), for inactives: at the highest dose activity, negative = toxicity, actives largely listed as cytotoxic | 2% of 360,000 active;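 also: 0% = DMSO wells and -100% = cell-free medium wells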
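Luminescent ATP read-out (CellTiter-Glo, 10 min at room temperature) after 48 h compound exposure at 37 °C gave viability of IDH1-knockdown HT-1080 cells. Activity was normalised to DMSO and cell-free wells, then fitted as concentration-response curves.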
An asterisk follows results filed as active; i = inactive; ? = inconclusive; / = not tested or not shown; ! = repeats disagree; [ ] = another dose, or the depositor's remark. Calls follow the shape of the dose curve; as a rule, active = well fitted curve in the direction sought with a large enough effect; inconclusive = small, poorly fitted or top-dose-only effect, or another doubt; inactive = no such curve, though single readings can be large; an effect the other way counts as inactive or inconclusive. Potency is read from the fitted curve at half-maximal effect.

SMILES	KB-V1 cytotox	KB-3-1 cytotox	MCF10A rerep	SW480 rerep	HT1080-NT tox	HT1080 IDH1KD tx
CCOC(=O)c1c(C)[nH]c(C)c1C(=O)CSc1nc2ccccc2c(=O)n1-c1ccc(CC)cc1	7.3µM*	23µM*	?	3%	-19%	-19%
C=CCSc1cc(C)nc2c(-c3ccc(Cl)cc3)c(C)nn12	?	i	21µM*	?	11%	2%
CCOC(=O)C1=C(C)Nc2ncnn2C1c1cccs1 (configuration not stated)	i	i	3%	-12%	0%	-5%
O=C(Cc1cccs1)N(Cc1cccs1)C1(C(=O)NC2CCCC2)CCCCC1	8.2µM*	?	14%	9%	4%	2%
CC(=O)C(Cl)C(=O)Nc1ccccc1 (configuration not stated)	i	21µM*	?	?	?	?
Cc1ccc(C(=O)Nc2nc(-c3cc(Cl)sc3Cl)cs2)cc1	i	i	26µM*	0%	-13%	-17%
CCOC(=O)C(NC(=O)c1ccccc1Cl)(Nc1ccc(C)c(C)c1)C(F)(F)F (configuration not stated)	?	i	-68%	4.1µM*	1%	0%
O=C(CSC1=NCCS1)NCc1ccco1	i	i	23µM*	?	3%	0%
COCCCNC(=O)c1nn(-c2ccc(C)cc2)c(=O)n(C)c1=O	?	i	/	/	/	/
CC(C)(C)c1ccc(NC(=S)NCc2cccnc2)cc1	i	i	?	-20%	4%	1%
Cn1c(CNc2ccc(Cl)cc2)nc2ccccc21	21µM*	i	2%	-5%	-17%	-2%[9.24 µM]
CC[C@H](C)Cc1cn([C@@H](CCCN=C(NC(=O)OC(C)(C)C)NC(=O)OC(C)(C)C)C(=O)NCCCCCCCCCCC(=O)N2CCN(C(=O)OC(C)(C)C)CC2)nn1	i	?	?	-14%	?	?
C=Cc1ccc(Cn2c(C)c(C(=O)NCc3ccc4c(c3)OCO4)sc2=O)cc1	?	?	/	/	-15%	-17%
CN1C(C(=O)NC(C)(C)C)=CC(c2ccc3c(c2)OCO3)=NS1(=O)=O	i	i	/	/	/	/
O=C(NNc1nc(-c2ccc(Br)cc2)cs1)c1ccco1	i	?	2.6µM*	?	-14%	?
O=C(Nc1ccc(Br)c2ccccc12)c1ccc2ccccc2c1O	i	i	3.3µM*	2%	?	?
CCCCNC(=S)NC(=O)c1ccc(Cl)cc1Cl	i	i	1%	-3%	1%	-1%
CCOc1ccc(CNC(=O)c2ccc3nc(CC)c(CC)nc3c2)cc1	i	i	/	/	/	/
CCn1c(=S)[nH]c2sc3c(c2c1=O)CCCC3	i	i	12%	-1%	-20%	?
O=[N+]([O-])c1ccc(N2CCOCC2)c(S(=O)(=O)N2CCOCC2)c1	i	i	21%	16%	-1%	0%
CCCCNC(=O)C1CCN(S(=O)(=O)c2cc(Br)cc3c2N(C(=O)CC)CC3)CC1	i	i	/	/	/	/
COc1ccc(Cc2nc(-c3cccs3)no2)cc1	i	i	-8%	19%	8%	0%

High-throughput results: PubChem, National Center for Advancing Translational Sciences (NCATS)
